In PubChem BioAssay:
Unmarked numbers belong to inactive results. For part of these data: Results with a measured potency or affinity are listed apart. Activity calls are given as the source filed them. Unless noted, no rule for the calls is given here.

Columns and labels:
[1] = antimalarial activity against Dd2 strain (AID 2302;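 active = growth inhibition above 50% at the single 2 µM test dose, taken to imply half-maximal potency below 2 µM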;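 also: 0% = DMSO untreated growth and 100% = chloroquine plus artemisinin killed control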); settings: P. falciparum Dd2 in RBCs, LDH growth readout, 72 h; at 2 µM; active compounds read high
[2] = HepG2 cytotoxicity, primary screen, cytotoxicity control for P. falciparum antimalarial project, cell-based, ATP luminescence (AID 2303;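 active = inhibition above 50%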;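 also: 0% = DMSO wells and 100% = digitonin-killed cells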); settings: HepG2 viability, 24-48 h, at 10 µM, active compounds read high
[3] = target: L-lactate dehydrogenase (Plasmodium falciparum (isolate CDC / Honduras)) (UniProt Q27743); assay: PfLDH activity inhibition – cell lysate, 3D7 strain, counter-screen for P. falciparum growth inhibition project (AID 2304);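 also: 0% = vehicle and 100% = reference inhibitor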; settings: P. falciparum 3D7 crude extract, LDH APAD/NBT absorbance; at 2 µM; active compounds read high
L-lactate dehydrogenase (Plasmodium falciparum (isolate CDC / Honduras)), sequence (Q27743 whole entry, looked up): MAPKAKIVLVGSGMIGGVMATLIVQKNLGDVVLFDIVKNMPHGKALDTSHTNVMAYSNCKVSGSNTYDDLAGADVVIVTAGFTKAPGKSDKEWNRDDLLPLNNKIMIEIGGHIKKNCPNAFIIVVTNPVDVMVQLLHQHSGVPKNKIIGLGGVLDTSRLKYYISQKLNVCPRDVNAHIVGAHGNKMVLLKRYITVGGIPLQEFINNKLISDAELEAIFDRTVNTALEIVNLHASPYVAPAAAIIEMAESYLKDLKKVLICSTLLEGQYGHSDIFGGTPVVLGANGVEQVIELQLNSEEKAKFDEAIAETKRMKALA

[4] = inhibition of 3D7 malaria parasite growth – strain 3D7 (AID 2306);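 also: 0% = DMSO wells and 100% = chloroquine plus artemisinin control wells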; settings: P. falciparum 3D7 erythrocytic growth, LDH absorbance, 72 h; at 2 µM; active compounds read high
[5] = target: Calcium-dependent protein kinase 1 (Plasmodium falciparum (isolate 3D7)) (UniProt P62344); assay: PfCDPK1 kinase inhibitors, biochemical, TCAMS library (AID 1159585; cut-off not given, nearly all actives have IC50 up to about 0.98 µM;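 also: inhibitors leave more ATP so luminescence rises with inhibition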); settings: recombinant PfCDPK1, Kinase-Glo ATP depletion luminescence
Calcium-dependent protein kinase 1 (Plasmodium falciparum (isolate 3D7)), sequence (P62344 whole entry, looked up): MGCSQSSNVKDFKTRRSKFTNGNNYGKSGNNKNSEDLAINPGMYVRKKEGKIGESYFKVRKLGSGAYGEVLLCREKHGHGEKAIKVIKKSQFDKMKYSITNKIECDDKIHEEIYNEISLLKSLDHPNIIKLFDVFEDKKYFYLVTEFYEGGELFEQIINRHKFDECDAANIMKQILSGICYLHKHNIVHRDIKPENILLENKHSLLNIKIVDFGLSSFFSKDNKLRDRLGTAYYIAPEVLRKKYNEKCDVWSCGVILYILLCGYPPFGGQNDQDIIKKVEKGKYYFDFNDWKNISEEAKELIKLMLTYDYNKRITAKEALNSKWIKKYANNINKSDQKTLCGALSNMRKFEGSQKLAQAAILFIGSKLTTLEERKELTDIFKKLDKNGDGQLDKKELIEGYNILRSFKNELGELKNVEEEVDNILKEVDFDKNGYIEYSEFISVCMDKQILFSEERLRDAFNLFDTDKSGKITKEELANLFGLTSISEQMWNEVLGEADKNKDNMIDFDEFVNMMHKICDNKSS

[6] = target: Plasmodium falciparum protein kinase 6 (PK6, PF3D7_1337100) (UniProt Q8IDW1); assay: PfPK6 kinase inhibitors, biochemical, TCAMS library (AID 1159586); settings: recombinant PfPK6, Kinase-Glo ATP depletion luminescence
Plasmodium falciparum protein kinase 6 (PK6, PF3D7_1337100), sequence (Q8IDW1 1-305): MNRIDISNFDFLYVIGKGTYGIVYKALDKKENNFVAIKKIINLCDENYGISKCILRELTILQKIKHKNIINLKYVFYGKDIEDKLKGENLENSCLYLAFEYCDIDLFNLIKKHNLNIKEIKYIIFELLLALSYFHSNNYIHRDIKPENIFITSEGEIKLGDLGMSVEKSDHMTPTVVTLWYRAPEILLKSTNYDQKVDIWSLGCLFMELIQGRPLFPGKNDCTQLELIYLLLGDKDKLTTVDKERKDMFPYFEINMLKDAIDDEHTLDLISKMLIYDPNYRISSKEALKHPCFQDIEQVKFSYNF

[7] = target: Protein kinase 7 (PK7), Plasmodium falciparum 3D7 (PF3D7_0213400) (UniProt Q7YTF7); assay: inhibition of Plasmodium PK7 catalytic activity – biochemical, TCAMS antimalarial set, Kinase-Glo luminescence (AID 1159587); settings: recombinant PfPK7, Kinase-Glo ATP depletion luminescence
Protein kinase 7 (PK7), Plasmodium falciparum 3D7 (PF3D7_0213400), sequence (Q7YTF7 1-343): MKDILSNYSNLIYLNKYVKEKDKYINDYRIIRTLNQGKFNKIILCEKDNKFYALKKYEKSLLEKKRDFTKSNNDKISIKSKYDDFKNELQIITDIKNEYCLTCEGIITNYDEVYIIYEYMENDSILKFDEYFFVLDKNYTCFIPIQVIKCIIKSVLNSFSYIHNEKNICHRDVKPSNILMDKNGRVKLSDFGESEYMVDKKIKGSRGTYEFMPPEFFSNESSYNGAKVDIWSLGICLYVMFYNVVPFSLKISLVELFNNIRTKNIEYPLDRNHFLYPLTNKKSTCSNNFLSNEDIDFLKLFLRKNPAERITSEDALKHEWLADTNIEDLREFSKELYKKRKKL

[8] = target: Calcium-dependent protein kinase 4 (Plasmodium falciparum (isolate 3D7)) (UniProt Q8IBS5); assay: PfCDPK4 kinase inhibitors, biochemical, TCAMS library (AID 1159588; cut-off not given, nearly all actives have IC50 up to about 0.91 µM); settings: recombinant PfCDPK4, Kinase-Glo ATP depletion luminescence
Calcium-dependent protein kinase 4 (Plasmodium falciparum (isolate 3D7)), sequence (Q8IBS5 whole entry, looked up): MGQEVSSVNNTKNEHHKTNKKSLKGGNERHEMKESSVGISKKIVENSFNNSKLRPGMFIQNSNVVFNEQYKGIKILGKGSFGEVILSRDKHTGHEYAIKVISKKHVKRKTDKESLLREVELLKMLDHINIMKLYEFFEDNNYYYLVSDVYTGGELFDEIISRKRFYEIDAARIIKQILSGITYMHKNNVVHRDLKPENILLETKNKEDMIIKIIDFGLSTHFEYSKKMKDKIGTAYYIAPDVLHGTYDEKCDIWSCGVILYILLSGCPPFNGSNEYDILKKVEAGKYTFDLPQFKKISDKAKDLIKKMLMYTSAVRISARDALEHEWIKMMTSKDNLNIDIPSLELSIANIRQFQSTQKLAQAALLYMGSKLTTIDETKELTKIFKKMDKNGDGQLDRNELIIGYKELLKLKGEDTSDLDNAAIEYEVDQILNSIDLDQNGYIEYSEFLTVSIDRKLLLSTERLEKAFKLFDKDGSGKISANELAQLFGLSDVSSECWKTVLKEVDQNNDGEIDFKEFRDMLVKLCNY

Compound | growth inhibition [1] | inhibition [2] [%] | inhibition [3] [%] | growth inhibition [4] | outcome [5] | outcome [6] | outcome [7] | outcome [8]
O=C(CCc1cnc[nH]1)Nc1cccc(-c2ccc(-c3nc4ccccc4[nH]3)cc2)c1 | 60% (active) | 24 | 1 | 100% (active) | inactive | inactive | inactive | inactive
CCOC(=O)c1ccc(NC(=O)Nc2ccc(-c3ccc(-c4nc5ccccc5[nH]4)cc3)cc2)cc1 | 100% (active) | 49 | 0 | 101% (active) | inactive | inactive | inactive | inactive
O=C(Nc1cccc(F)c1)NC1CCN(c2ccnc3cc(Cl)ccc23)CC1 | 37% | 11 | -4 | 96% (active) | inactive | inactive | inactive | inactive
